According to PubChem BioAssay AID1159580 (chemical genetic matrix, 2015):
Values joined by “and” are separate entries in the source; they are usually repeats but may differ in a detail not shown here. Identical values can stand only once. Screen size: about 5,500 compounds; about 2,000 (36%) were called active. Not shown: some 18% with an inconclusive outcome. Rule as the data show it: active = normalized growth mostly below about 0.91 (no sharp cut-off); inconclusive = no clear call, values can overlap the other calls; inactive = mostly above about 0.92. The list shows a part of the results.

Test: chemical genetic growth profiling, strain panel (AID 1159580);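 also: tested at 20 µM; growth read once vehicle control cultures reached saturation at 30 °C; 1 = growth at the plate median or of vehicle wells; lower values mean less growth of the strain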
Settings: S. cerevisiae deletion strains, growth OD

Measured: normalized growth

CNC[C@H](O)c1cccc(O)c1
inactive: locus YAL013W, strain DEP1, active compounds read low 1.01 | locus YAL021C, strain ccr4, active compounds read low 0.979 | locus YAL026C, strain drs2, active compounds read low 0.997 | locus YAL030W, strain snc1, active compounds read low 0.986 | locus YBL061C, strain skt5, active compounds read low 0.988 | locus YBR009C, strain hhf1, active compounds read low 0.995 | locus YBR021W, strain FUR4, active compounds read low 1 | locus YBR023C, strain chs3, active compounds read low 0.986 | locus YBR171W, strain sec66, active compounds read low 0.98 | locus YBR229C, strain ROT2, active compounds read low 1.01 | locus YBR231C, strain swc5, active compounds read low 0.967 | locus YBR279W, strain paf1, active compounds read low 0.991 | locus YCL011C, strain gbp2, active compounds read low 1 | locus YCL016C, strain dcc1, active compounds read low 0.983 | locus YCL029C, strain bik1, active compounds read low 1.02 | locus YCL069W, strain vba3, active compounds read low 0.991 | locus YCR088W, strain abp1, active compounds read low 0.986 | locus YDL005C, strain med2, active compounds read low 0.968 | locus YDL035C, strain GPR1, active compounds read low 1.01 | locus YDL040C, strain nat1, active compounds read low 0.984 | locus YDL074C, strain BRE1, active compounds read low 1.01 | locus YDL101C, strain DUN1, active compounds read low 1.01 | locus YDL134C, strain PPH21, active compounds read low 1.01 | locus YDL185W, strain tfp1, active compounds read low 1.02 | locus YDL192W, strain arf1, active compounds read low 1.02 | locus YDR001C, strain nth1, active compounds read low 0.991 | locus YDR069C, strain doa4, active compounds read low 0.982 | locus YDR101C, strain arx1, active compounds read low 1.02 | locus YDR137W, strain rgp1, active compounds read low 0.966 | locus YDR150W, strain NUM1, active compounds read low 1.01 | locus YDR159W, strain sac3, active compounds read low 0.981 | locus YDR162C, strain NBP2, active compounds read low 1.01 | locus YDR195W, strain ref2 0.91 | locus YDR297W, strain sur2, active compounds read low 0.981 | locus YDR318W, strain mcm21, active compounds read low 1.02 | locus YDR334W, strain swr1, active compounds read low 0.982 | locus YDR335W, strain msn5, active compounds read low 0.99 | locus YDR388W, active compounds read low 1.01 | locus YDR392W, strain spt3, active compounds read low 1 | locus YDR502C, strain sam2, active compounds read low 1.01 | locus YEL003W, strain gim4, active compounds read low 0.989 | locus YEL037C, strain rad23, active compounds read low 0.984 | locus YEL061C, strain CIN8 (second series), active compounds read low 0.99 | locus YEL061C, strain CIN8, active compounds read low 1.01 | locus YER015W, strain faa2, active compounds read low 0.969 | locus YER016W, strain bim1, active compounds read low 0.981 | locus YER110C, active compounds read low 1.02 | locus YER111C, strain swi4, active compounds read low 0.988 | locus YER155C, strain BEM2 (second series), active compounds read low 0.953 | locus YER155C, strain BEM2, active compounds read low 1 | locus YER167W, strain BCK2, active compounds read low 1.01 | locus YFR010W, strain ubp6, active compounds read low 0.976 | locus YGL078C, strain dbp3, active compounds read low 1.01 | locus YGL086W, strain mad1, active compounds read low 1 | locus YGL167C, strain pmr1, active compounds read low 0.983 | locus YGL173C, strain kem1, active compounds read low 0.955 | locus YGL227W, strain vid30, active compounds read low 0.971 | locus YGL240W, strain doc1, active compounds read low 0.95 | locus YGL248W, strain PDE1, active compounds read low 1 | locus YGL253W, strain hxk2, active compounds read low 1.01 | locus YGR078C, strain PAC10, active compounds read low 0.996 | locus YGR135W, strain pre9, active compounds read low 1 | locus YGR229C, strain SMI1, active compounds read low 0.992 | locus YGR252W, strain gcn5, active compounds read low 0.989 | locus YHR013C, strain ard1, active compounds read low 0.982 | locus YHR027C, strain rpn1, active compounds read low 0.99 | locus YHR030C, strain SLT2, active compounds read low 1 and 1.01 | locus YHR079C, strain IRE1 (second series), active compounds read low 1.02 | locus YHR079C, strain IRE1, active compounds read low 1.03 | locus YHR094C, strain hxt1, active compounds read low 1.02 | locus YHR129C, strain ARP1, active compounds read low 1.01 | locus YHR142W, strain chs7, active compounds read low 1 | locus YHR200W, strain rpn10, active compounds read low 1.02 | locus YIL066C, strain RNR3, active compounds read low 1.01 | locus YIL073C, strain SPO22, active compounds read low 1.04 | locus YIL125W, strain kgd1, active compounds read low 1.01 | locus YIR030C, strain dcg1, active compounds read low 1.01 | locus YJL092W, strain hpr5, active compounds read low 0.977 | locus YJL095W, strain BCK1 (second series), active compounds read low 0.98 | locus YJL095W, strain BCK1, active compounds read low 1.01 and 1.02 | locus YJL115W, strain asf1, active compounds read low 0.976 | locus YJL129C, strain trk1, active compounds read low 0.977 | locus YJL134W, strain LCB3, active compounds read low 1 | locus YJL154C, strain vps35, active compounds read low 0.987 | locus YJL164C, strain tpk1, active compounds read low 0.985 | locus YJL166W, strain qcr8, active compounds read low 0.956 | locus YJL168C, strain set2, active compounds read low 1.02 | locus YJL187C, strain SWE1 (second series), active compounds read low 1.01 | locus YJR043C, strain POL32, active compounds read low 0.996 | locus YJR066W, strain TOR1, active compounds read low 0.969 | locus YJR075W, strain HOC1, active compounds read low 1
